# The panel holds about 79,000 compounds, 15% with a hit somewhere; the sample as a whole holds those more often. Unmarked numbers belong to inactive results. Calls of active or inactive are those of the source. Rule as the data show it: active = growth inhibition above about 70%; inactive = the rest.
# How the values were obtained:
# [1] = NCI Yeast Anticancer Drug Screen. Data for the rad52 strain (AID 147);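 also: 0% = growth of vehicle-treated control cultures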; conditions: S. cerevisiae rad52 mutant growth inhibition, hits give high values
# How it was run: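 Read-out: growth inhibition versus vehicle-treated controls. Cells were a DNA repair-deficient yeast strain treated with compounds.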
# [2] = NCI Yeast Anticancer Drug Screen. Data for the wt1 strain (AID 149);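 also: 0% = growth of vehicle-treated wt1 cultures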; conditions: S. cerevisiae wt1 strain (SPY 50644) growth inhibition, hits give high values
# How it was run: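 Measured: growth of wt1 yeast under compound versus vehicle treatment, reported as inhibition.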
# [3] = NCI Yeast Anticancer Drug Screen. Data for the rad50EPP+ strain (AID 151);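 also: 0% = growth of vehicle-treated control cultures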; conditions: S. cerevisiae rad50 mutant strain, hits give high values
# How it was run: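 Growth inhibition read against vehicle controls in rad50EPP+ yeast, a strain altered in DNA damage repair, after compound exposure.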
# [4] = NCI Yeast Anticancer Drug Screen. Data for the mgt1 strain (AID 153); conditions: S. cerevisiae mgt1 mutant growth inhibition, hits give high values
# How it was run: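 mgt1 yeast grown with test compound; read-out is growth inhibition versus vehicle-treated cultures.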
# [5] = NCI Yeast Anticancer Drug Screen. Data for the rad50 strain (AID 155);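 also: 0% = growth of vehicle-only cultures of the same strain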; conditions: S. cerevisiae rad50 strain growth inhibition, hits give high values
# How it was run: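 Growth of the mutant yeast was measured after compound exposure and referenced to vehicle-treated cultures.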
# [6] = NCI Yeast Anticancer Drug Screen. Data for the mec2-1 strain (AID 157); conditions: S. cerevisiae mec2-1 strain, hits give high values
# How it was run: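 Yeast mec2-1 mutant treated with compound. Readout: growth inhibition vs vehicle controls.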
# [7] = NCI Yeast Anticancer Drug Screen. Data for the rad14 strain (AID 159);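 also: 0% = growth of vehicle-treated control cultures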; conditions: S. cerevisiae rad14 strain growth inhibition, hits give high values
# How it was run: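 Here, inhibition of yeast growth was measured after compound exposure, using a strain with a genetic defect in DNA damage repair and vehicle-treated cultures as the reference.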
# [8] = NCI Yeast Anticancer Drug Screen. Data for the sgs1 mgt1 strain (AID 161);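 also: 0% = growth of cultures given vehicle only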; conditions: S. cerevisiae sgs1 mgt1 strain, hits give high values
# How it was run: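 Inhibition of yeast growth, normalised to vehicle-treated controls, is reported for a strain bearing genetic alterations in DNA damage repair.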
# [9] = NCI Yeast Anticancer Drug Screen. Data for the CLN2oe strain (AID 163);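 also: 0% = growth of vehicle-only control cultures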; conditions: S. cerevisiae CLN2oe strain, hits give high values
# How it was run: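 Read-out: yeast growth inhibition, expressed relative to vehicle-only controls. The strain bears an engineered cell-cycle alteration.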
# [10] = NCI Yeast Anticancer Drug Screen. Data for the cln2 rad14 strain (AID 165);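 also: 0% = growth equal to vehicle treated cultures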; conditions: S. cerevisiae cln2 rad14 strain, hits give high values
# How it was run: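 cln2 rad14 yeast strain; compound exposure; growth inhibition read vs vehicle controls.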
# [11] = NCI Yeast Anticancer Drug Screen. Data for the bub3 strain (AID 167); conditions: S. cerevisiae bub3 mutant strain, hits give high values
# How it was run: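 Whole-cell yeast assay. The mutant strain was incubated with compounds, and growth inhibition was determined by comparison with vehicle-treated cells.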
# [12] = NCI Yeast Anticancer Drug Screen. Data for the wt2 strain (AID 169);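 also: 0% = growth of vehicle-treated yeast cultures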; conditions: S. cerevisiae wt2 strain growth inhibition, hits give high values
# How it was run: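 Read-out: growth inhibition versus vehicle-treated control cultures after compound exposure of the yeast strain.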
# [13] = NCI Yeast Anticancer Drug Screen. Data for the mlh1 strain (AID 171);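 also: 0% = growth of vehicle-treated control cultures of the same strain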; conditions: S. cerevisiae mlh1 strain growth inhibition, hits give high values
# How it was run: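 Read-out: growth inhibition versus vehicle controls. Strain: engineered yeast with a defined DNA repair or cell cycle defect, compound-treated.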
# [14] = NCI Yeast Anticancer Drug Screen. Data for the sgs1 strain (AID 173);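 also: 0% = growth of vehicle-only control cultures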; conditions: S. cerevisiae sgs1 mutant, hits give high values
# How it was run: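 Read-out: yeast growth inhibition relative to vehicle controls, following compound exposure of a strain with a defined DNA repair/cell cycle alteration.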
# [15] = NCI Yeast Anticancer Drug Screen. Data for the mlh1 rad18 strain (AID 175); conditions: S. cerevisiae mlh1 rad18 strain growth inhibition, hits give high values
# How it was run: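 Yeast w/ defined DNA-repair lesions; compound exposure; growth vs vehicle controls → % inhibition.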
# [16] = NCI Yeast Anticancer Drug Screen. Data for the rad18 strain (AID 177); conditions: S. cerevisiae rad18 mutant growth inhibition, hits give high values
# How it was run: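 Readout: growth inhibition vs vehicle controls. Cells: genetically altered yeast strain, DNA repair defect.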
# [17] = at 5.0 µM (retest, dose inferred, filed as 0.5)
# [18] = at 50.0 µM (retest, dose inferred, filed as 5.0)
structure (smiles),measurement,setting,value
CC(=O)ON=C1C=CC(=C(C#N)c2ccc(Cl)cc2)C=C1,growth inhibition,[1]; at 1.2 µM,1%
same,growth inhibition,[1]; at 3.7 µM,-1%
same,growth inhibition,[1]; at 11.0 µM,1%
same,growth inhibition,[1]; at 33.0 µM,22%
same,growth inhibition,[1]; at 100.0 µM,69%
same,growth inhibition,[2]; at 1.2 µM,0%
same,growth inhibition,[2]; at 3.7 µM,0%
same,growth inhibition,[2]; at 11.0 µM,4%
same,growth inhibition,[2]; at 33.0 µM,10%
same,growth inhibition,[2]; at 100.0 µM,61%
same,growth inhibition,[3]; at 1.2 µM,19%
same,growth inhibition,[3]; at 3.7 µM,38%
same,growth inhibition,[3]; at 11.0 µM,64%
same,growth inhibition,[3]; at 33.0 µM,91% (active)
same,growth inhibition,[3]; at 100.0 µM,96% (active)
same,growth inhibition,[4]; at 1.2 µM,0%
same,growth inhibition,[4]; at 3.7 µM,2%
same,growth inhibition,[4]; at 11.0 µM,4%
same,growth inhibition,[4]; at 33.0 µM,42%
same,growth inhibition,[4]; at 100.0 µM,77% (active)
same,growth inhibition,[5]; at 1.2 µM,0%
same,growth inhibition,[5]; at 3.7 µM,-3%
same,growth inhibition,[5]; [17],25%
same,growth inhibition,[5]; at 11.0 µM,-1%
same,growth inhibition,[5]; at 33.0 µM,9%
same,growth inhibition,[5]; [18],97% (active)
same,growth inhibition,[5]; at 50.0 µM,99.4% (active)
same,growth inhibition,[5]; at 100.0 µM,59%
same,growth inhibition,[6]; at 1.2 µM,-1%
same,growth inhibition,[6]; at 3.7 µM,0%
same,growth inhibition,[6]; [17],11%
same,growth inhibition,[6]; at 11.0 µM,1%
same,growth inhibition,[6]; at 33.0 µM,19%
same,growth inhibition,[6]; [18],99% (active)
same,growth inhibition,[6]; at 50.0 µM,99% (active)
same,growth inhibition,[6]; at 100.0 µM,59%
same,growth inhibition,[7]; at 1.2 µM,-3%
same,growth inhibition,[7]; at 3.7 µM,-4%
same,growth inhibition,[7]; at 11.0 µM,-1%
same,growth inhibition,[7]; at 33.0 µM,22%
same,growth inhibition,[7]; at 100.0 µM,98% (active)
same,growth inhibition,[8]; [17],41%
same,growth inhibition,[8]; [18],99% (active)
same,growth inhibition,[8]; at 50.0 µM,99.5% (active)
same,growth inhibition,[9]; at 1.2 µM,-3%
same,growth inhibition,[9]; at 3.7 µM,-8%
same,growth inhibition,[9]; at 11.0 µM,-1%
same,growth inhibition,[9]; at 33.0 µM,3%
same,growth inhibition,[9]; at 100.0 µM,56%
same,growth inhibition,[10]; [17],7%
same,growth inhibition,[10]; [18],98% (active)
same,growth inhibition,[10]; at 50.0 µM,77.1% (active)
same,growth inhibition,[11]; at 1.2 µM,-4%
same,growth inhibition,[11]; at 3.7 µM,-4%
same,growth inhibition,[11]; [17],3%
same,growth inhibition,[11]; at 11.0 µM,-5%
same,growth inhibition,[11]; at 33.0 µM,7%
same,growth inhibition,[11]; [18],75% (active)
same,growth inhibition,[11]; at 50.0 µM,56%
same,growth inhibition,[11]; at 100.0 µM,50%
same,growth inhibition,[12]; at 1.2 µM,1%
same,growth inhibition,[12]; at 3.7 µM,3%
same,growth inhibition,[12]; at 11.0 µM,9%
same,growth inhibition,[12]; at 33.0 µM,52%
same,growth inhibition,[12]; at 100.0 µM,86% (active)
same,growth inhibition,[13]; at 1.2 µM,4%
same,growth inhibition,[13]; at 3.7 µM,3%
same,growth inhibition,[13]; at 11.0 µM,9%
same,growth inhibition,[13]; at 33.0 µM,38%
same,growth inhibition,[13]; at 100.0 µM,74% (active)
same,growth inhibition,[14]; at 1.2 µM,2%
same,growth inhibition,[14]; at 3.7 µM,10%
same,growth inhibition,[14]; at 11.0 µM,16%
same,growth inhibition,[14]; at 33.0 µM,58%
same,growth inhibition,[14]; at 100.0 µM,95% (active)
same,growth inhibition,[15]; [17],29%
same,growth inhibition,[15]; [18],97% (active)
same,growth inhibition,[15]; at 50.0 µM,98.5% (active)
same,growth inhibition,[16]; at 1.2 µM,2%
same,growth inhibition,[16]; at 3.7 µM,1%
same,growth inhibition,[16]; at 11.0 µM,2%
same,growth inhibition,[16]; at 33.0 µM,19%
same,growth inhibition,[16]; at 100.0 µM,67%

# Source: PubChem BioAssay (NCI)
